Measured values as given in PubChem BioAssay (NCATS).
Where “and” joins values, the source holds several entries; their conditions need not be identical. Equal values may be shown once. Results filed as inconclusive are left out. Calls of active or inactive are those of the source. The call rests on the fitted dose curve; in most records, active means well fitted cell-killing curve with a large enough effect; inconclusive means small, poorly fitted or top-dose-only effect; inactive means flat fitted curve, though single readings scatter.

experiment: Cellular viability qHTS for adrenocortical cancer (ACC) cell line SW-13 (AID 1963989); settings: SW-13 ACC cells viability, CellTiter-Glo, 48 h; activity (max response): hits give low values;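 further: cells grown in serum-free medium with ITS supplement; on the % scale 0 is the no-effect control and ±100 the full control effect; nearly all actives have a fitted effect of over 65% in size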
How it was run: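 48 h treatment, SW-13 in ITS/DMEM serum-free; doses up to 46 uM; readout CellTiter-Glo luminescence; curve fit four-parameter logistic.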

| SMILES | activity (max response) |
| --- | --- |
| O=C(Oc1ccccc1)c1cccc(C(=O)Oc2ccccc2)c1 | -1.98% (inactive) |
| COP(=O)(OC)OC(c1ccc(Cl)cc1)P(=O)(OC)OC (stereo not given) | -0.893% (inactive) |
| NC(=O)c1ncn([C@@H]2O[C@H](CO)[C@@H](O)[C@H]2O)n1 | -0.314% (inactive) and -2.41% (inactive) |
| O=C(O)[C@@H]1CSCN1 | -7.21% (inactive) |
| Cl/C(=C\n1cncn1)c1ccc(Cl)cc1Cl | 2.66% (inactive) |
| CC[N+](CC)(CC(=O)Nc1c(C)cccc1C)Cc1ccccc1 | 1.59% (inactive) |
| CC(N)CCCC(C)(C)O (stereo not given) | 18.8% (inactive) |
| CO[C@@H]1[C@@H](O[C@@H]2O[C@H](C)[C@@H](O[C@H]3C[C@@](C)(O)[C@@H](O)[C@H](C)O3)[C@H](N(C)C)[C@H]2O)[C@@H](CC=O)C[C@@H](C)[C@@H](O[C@@H]2CC[C@H](N(C)C)[C@@H](C)O2)/C=C/C=C/C[C@@H](C)OC(=O)C[C@H]1OC(C)=O | -1.59% (inactive) |
| NC(=O)NC1N=C([O][Al])NC1=O (stereo not given) | -0.662% (inactive) |
| O=C(O)c1cn(C2CC2)c2cc(Cl)c(F)cc2c1=O | 13.4% (inactive) |
| CCO/C([O-])=N/c1c[n+](N2CCOCC2)no1 | -2.98% (inactive) |
| CCCOC(=O)c1ccccc1 | 11.8% (inactive) |
| CC(=O)Nc1c(I)c(NC(C)=O)c(I)c(C(=O)O)c1I | 2.04% (inactive) |
| Cn1c(=O)c2c(ncn2CC(=O)O)n(C)c1=O | 9.83% (inactive) |
| O=C(O)c1[nH]n(-c2ccc(S(=O)(=O)O)cc2)c(=O)c1N=Nc1ccc(S(=O)(=O)O)cc1 | 6.82% (inactive) |
| OC[C@H]1O[C@@H](Oc2ccc(O)cc2)[C@H](O)[C@@H](O)[C@@H]1O | -0.0454% (inactive) |
| CCCCCCCCCCCCCCCC(=O)OC(C)C | 6.75% (inactive) |
| O=C(O)CCc1nc2ccccc2[nH]1 | 0.871% (inactive) |
| NC(=O)N[C@@H](CCC(=O)O)C(=O)O | 9.08% (inactive) |
| N=C(N)N | 4.4% (inactive) |
| C[C@H](CN1CCCC1)C(=O)c1ccc(C(F)(F)F)cc1 | -1.72% (inactive) |
| CC(=O)OCC(=O)[C@@]1(OC(C)=O)[C@@H](C)C[C@H]2[C@@H]3C[C@H](F)C4=CC(=O)C=C[C@]4(C)[C@@]3(F)[C@@H](O)C[C@@]21C | 3.57% (inactive) |
| CN1C(=O)c2ccccc2C1=O | -9.75% (inactive) |
| Cc1ccc(C(=O)C(C)CN2CCCCC2)cc1 (stereo not given) | -5.23% (inactive) |
| O=C1c2cccc3c2[C@H](CCC3)CN1[C@@H]1CN2CCC1CC2 | -4.45% (inactive) |

experiment: Cellular viability qHTS for adrenocortical cancer (ACC) cell line NCI-H295R (AID 1963990); settings: CellTiter-Glo ATP luminescence, 48 h; series mostly up to 46.1 µM; activity change, negative = viability loss: at the top concentration; further: nearly all actives have a fitted effect of over 60% in size; further: potency means the concentration at half of the fitted maximal effect;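 on activity change, negative = viability loss: 0% = DMSO only wells and -100% = full killing with cytotoxic reference compound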
How it was run: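 Compound titrations (up to 46 uM final) are applied to NCI-H295R cultures for 48 h at 37C. Viable cell number is estimated by CellTiter-Glo signal, normalised to DMSO and doxorubicin controls.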

| SMILES | activity change, negative = viability loss | Potency |
| --- | --- | --- |
| CO/N=C(\C(=O)N[C@@H]1C(=O)N2C(C(=O)O)=C(CSc3nc(=O)c(O)nn3C)CS[C@H]12)c1csc(N)n1 | 10.8% (inactive) |  |
| CN(C)C(=O)CNC(=O)Cc1ccccc1 | -1.83% (inactive) |  |
| Oc1c(Br)cc(Br)c2cccnc12 |  | 1.64 µM (active) |
| COc1cc2nc(Cl)nc(N)c2cc1OC | -23.8% (inactive) |  |
| CCN1CCC[C@H]1CNC(=O)c1c(O)c(Cl)cc(Cl)c1OC | -1.26% (inactive) |  |
| C[N+]12CCC(CC1)C(OC(=O)C(O)(c1ccccc1)c1ccccc1)C2 (stereo not given) | -8.77% (inactive) |  |
| OC[C@]1(O)OC[C@@H](O)[C@H](O)[C@@H]1O | -0.722% (inactive) |  |
| CCCCCCCCCCCCCCC[C@H](O)[C@@H](N)CO | -10.7% (inactive) |  |
| C[C@@H]1CCN(C(=O)N2CCCC2)C[C@@H]1N(C)c1ncnc2[nH]ccc12 | 9.59% (inactive) |  |
| NC(=O)CC[C@@H]1NC(=O)[C@H](Cc2ccccc2)NC(=O)[C@H](Cc2ccc(O)cc2)NC(=O)CCSSC[C@@H](C(=O)N2CCC[C@H]2C(=O)N[C@@H](CCCN=C(N)N)C(=O)NCC(N)=O)NC(=O)[C@H](CC(N)=O)NC1=O | -4.74% (inactive) |  |
| Cc1nc([N+](=O)[O-])cn1-c1ccc([N+](=O)[O-])cc1 | -0.646% (inactive) |  |
| O=[N+]([O-])c1nccn1CO[C@@H](CO)[C@H](O)CO | -21.7% (inactive) |  |
| OCC(O)CS (stereo not given) | -0.0625% (inactive) |  |
| CN(C)CCCO[C@@H]1[C@H]2OC(C)(C)O[C@H]2O[C@@H]1C(O)CO (stereo not given in full) | -13.2% (inactive) |  |
| CC(C)C(=O)Nc1cccc(C(F)(F)F)c1 | -16.3% (inactive) |  |
| O=C(Oc1ccccc1)c1cccc(C(=O)Oc2ccccc2)c1 | -10.6% [at 92.7 µM] (inactive) |  |
| COP(=O)(OC)OC(c1ccc(Cl)cc1)P(=O)(OC)OC (stereo not given) | -20.5% (inactive) |  |
| NC(=O)c1ncn([C@@H]2O[C@H](CO)[C@@H](O)[C@H]2O)n1 |  | inactive |
| O=C(O)[C@@H]1CSCN1 | -4.21% (inactive) |  |
| Cl/C(=C\n1cncn1)c1ccc(Cl)cc1Cl | -14.8% (inactive) |  |

| SMILES | activity change, negative = viability loss | Potency |
| --- | --- | --- |
| CC[N+](CC)(CC(=O)Nc1c(C)cccc1C)Cc1ccccc1 | -7.65% (inactive) |  |
| CC(N)CCCC(C)(C)O (stereo not given) | -20% (inactive) |  |
| CO[C@@H]1[C@@H](O[C@@H]2O[C@H](C)[C@@H](O[C@H]3C[C@@](C)(O)[C@@H](O)[C@H](C)O3)[C@H](N(C)C)[C@H]2O)[C@@H](CC=O)C[C@@H](C)[C@@H](O[C@@H]2CC[C@H](N(C)C)[C@@H](C)O2)/C=C/C=C/C[C@@H](C)OC(=O)C[C@H]1OC(C)=O | -14.4% (inactive) |  |
| NC(=O)NC1N=C([O][Al])NC1=O (stereo not given) | -2.05% (inactive) |  |
| O=C(O)c1cn(C2CC2)c2cc(Cl)c(F)cc2c1=O | 5.6% (inactive) |  |
| CCO/C([O-])=N/c1c[n+](N2CCOCC2)no1 | -6.52% (inactive) |  |
| CCCOC(=O)c1ccccc1 | -5.05% (inactive) |  |
| CC(=O)Nc1c(I)c(NC(C)=O)c(I)c(C(=O)O)c1I | -7.11% (inactive) |  |
| Cn1c(=O)c2c(ncn2CC(=O)O)n(C)c1=O | 2.09% (inactive) |  |
| O=C(O)c1[nH]n(-c2ccc(S(=O)(=O)O)cc2)c(=O)c1N=Nc1ccc(S(=O)(=O)O)cc1 | 6.94% (inactive) |  |
| OC[C@H]1O[C@@H](Oc2ccc(O)cc2)[C@H](O)[C@@H](O)[C@@H]1O | -11.7% (inactive) |  |
| CCCCCCCCCCCCCCCC(=O)OC(C)C | -12.1% (inactive) |  |
| O=C(O)CCc1nc2ccccc2[nH]1 | -6.4% (inactive) |  |
| NC(=O)N[C@@H](CCC(=O)O)C(=O)O | -10% (inactive) |  |
| N=C(N)N | -13.6% (inactive) |  |
| C[C@H](CN1CCCC1)C(=O)c1ccc(C(F)(F)F)cc1 | -2.98% (inactive) |  |
| CC(=O)OCC(=O)[C@@]1(OC(C)=O)[C@@H](C)C[C@H]2[C@@H]3C[C@H](F)C4=CC(=O)C=C[C@]4(C)[C@@]3(F)[C@@H](O)C[C@@]21C | -5.55% (inactive) |  |
| CN1C(=O)c2ccccc2C1=O | -4.75% [at 92.7 µM] (inactive) |  |
| Cc1ccc(C(=O)C(C)CN2CCCCC2)cc1 (stereo not given) | -15.3% (inactive) |  |
| O=C1c2cccc3c2[C@H](CCC3)CN1[C@@H]1CN2CCC1CC2 | -27.8% (inactive) |  |
